This is a sample that favours compounds with a hit; in the whole collection about 2.9% have one here.
esBAF inh: SWI/SNF esBAF complex inhibition; mouse ES cells, Bmi1-luciferase knock-in reporter, 24 h; 100% = twice the neutral-well signal; reporter increase, % at 12.5 µM; 350,000 compounds, 2% hits; AID 602393; in the data active means activation above about 40%; inconclusive means no clear call, values can overlap the other calls;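 further: a rise in the Bmi1 reporter signal indicates esBAF inhibition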
Wnt act: activates Wnt/beta-catenin signaling in a reporter cell assay; activator, plate reader; activation, % at 9.35 µM; 300,000 compounds, 1.2% hits; AID 743398; in the data active means activation above about 30%, passing the limit was not always enough; inconclusive means no clear call, values can overlap the other calls
MITF TRPM1 HTS: activators of MITF-driven TRPM1 promoter activity in SK-MEL-5 cells. SK-MEL-5 TRPM1-promoter luciferase, 24 h; % of positive control, neutral wells = 0. 300,000 compounds, 0.75% hits. activation, % at 12.5 µM;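 active means mean activation of at least 80% with every replicate also reaching 80%; inconclusive means mean reaches 80% but some replicate falls short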
PvdQ acylase: P. aeruginosa PvdQ acylase inhibition | purified PvdQ acylase, fluorescence plate reader | 340,000 compounds, 0.063% hits | inhibition, % at 10 µM; in the data active means inhibition above about 30%, passing the limit was not always enough; inconclusive means no clear call, values can overlap the other calls
Vif imaging: inhibitors of HIV Vif; HEK293T cells, Vif self-association by quenched fluorescence, imaging, 24 h; inhibition, % at 7.49 µM; 340,000 compounds, 0.35% hits; in the data active means inhibition above about 50%, passing the limit was not always enough; inconclusive means no clear call, values can overlap the other calls; inactive means below about 31%
Glyco luc inh: blocks N-linked glycosylation in D54 reporter cells. D54 ERlucT glycosylation luciferase reporter, 24 h; percent of 100 nM tunicamycin response. reporter increase, % at 12.5 µM. 360,000 compounds, 0.23% hits;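 active means mean luciferase reporter signal, scaled so untreated is 0 and the glycosylation-blocking control 100, at or above a set limit in every replicate; inconclusive means mean reaches the limit but not every replicate does; inactive means mean below the limit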;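 further: luciferase carries N-glycosylation sites so blocking glycosylation raises the light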
Of the large screens only hits and unclear results are named; the others gave an inactive call.

Cc1ccc(S(=O)(=O)N(C)C[C@H]2Oc3c(NC(=O)C4CCOCC4)cccc3C(=O)N([C@H](C)CO)C[C@H]2C)cc1	none (no result: Wnt act, MITF TRPM1 HTS, PvdQ acylase, Vif imaging, Glyco luc inh)
O=C(c1ccccn1)N1C[C@H]2[C@@H](c3ccccc31)[C@@H](CO)N2C(=O)C1CCCC1	none (no result: Wnt act, MITF TRPM1 HTS, PvdQ acylase, Vif imaging, Glyco luc inh)
Oc1ccc(-c2csc(Nc3ccc4c(c3)OCO4)n2)c(O)c1	Wnt act 46
O=C(Nc1ccc(-c2ccccc2)cc1)[C@H]1[C@H](CO)[C@H]2Cn3c(cccc3=O)[C@@H]1N2Cc1cccnc1	none (no result: Wnt act, MITF TRPM1 HTS, PvdQ acylase, Vif imaging, Glyco luc inh)
O=C(COc1ccccc1)Nc1cccc(-c2ccc(N3CCOCC3)nn2)c1	Wnt act inconclusive, MITF TRPM1 HTS 86
CCOc1ccc(N2C(=O)/C(=C/c3cccs3)N(CC(=O)OC)C2=S)cc1	Vif imaging 97
O=C(CCCc1ccccc1)NC12CC3CC(CC(C3)C1)C2	esBAF inh 54, MITF TRPM1 HTS 102
Cc1ccc2nc(-c3cccc(Br)c3)c(Cc3ccccc3)n2c1	none (no result: MITF TRPM1 HTS, PvdQ acylase, Vif imaging)
C[C@@H]1CCCCO[C@H](CN(C)S(=O)(=O)c2cccs2)[C@@H](C)CN([C@H](C)CO)C(=O)c2cc(NC(=O)c3ccncc3)ccc2O1	none (no result: Wnt act, MITF TRPM1 HTS, PvdQ acylase, Vif imaging, Glyco luc inh)
O=C(Nc1ccc(N2CCOCC2)c(Cl)c1)c1cccnc1	none (no result: Wnt act)
Cc1cccc(S(=O)(=O)N2C[C@H](O)COC[C@@H]3O[C@H](CC(=O)Nc4ccc(-c5ccccc5)cc4)CC[C@H]32)c1	none (no result: Wnt act, MITF TRPM1 HTS, PvdQ acylase, Vif imaging, Glyco luc inh)
CN(C)S(=O)(=O)c1ccc(N2CCCC2)c(C(=O)Nc2nc3ccc(F)cc3s2)c1	Glyco luc inh 63 (no result: esBAF inh)
CC1CCc2sc(NC(=S)NC(=O)c3ccccc3)c(C#N)c2C1 (stereo not drawn)	esBAF inh 58.1
CC(C)NC(=O)N(C)C[C@H]1Oc2ccc(NS(C)(=O)=O)cc2CC(=O)N([C@H](C)CO)C[C@@H]1C	none (no result: Wnt act, MITF TRPM1 HTS, PvdQ acylase, Vif imaging, Glyco luc inh)
N/C(Cc1nc(-c2ccc(Cl)cc2)cs1)=N/O	esBAF inh inconclusive, Wnt act 37 (no result: MITF TRPM1 HTS)
CCCc1cc(C(=O)Nc2cccc(C(C)=O)c2)no1	esBAF inh 51, Wnt act 40
Oc1ccc(C=NNc2nc3ccccc3s2)c(O)c1	none (no result: esBAF inh)
C[C@@H]1CCCCO[C@@H](CN(C)C(=O)Nc2ccc3c(c2)OCO3)[C@H](C)CN([C@H](C)CO)C(=O)c2cc(NC(=O)Nc3ccc4c(c3)OCO4)ccc2O1	esBAF inh 80 (no result: Wnt act, MITF TRPM1 HTS, PvdQ acylase, Vif imaging, Glyco luc inh)
O=C(C[C@@H]1C[C@@H]2c3cc(NC(=O)C4CCC4)ccc3O[C@@H]2[C@H](CO)O1)NC1CCCC1	none (no result: Wnt act, MITF TRPM1 HTS, PvdQ acylase, Vif imaging, Glyco luc inh)
COc1ccc(NC(=O)N(C)C[C@H]2Oc3c(NS(=O)(=O)c4cccs4)cccc3C(=O)N([C@@H](C)CO)C[C@H]2C)cc1	none (no result: Wnt act, MITF TRPM1 HTS, PvdQ acylase, Vif imaging, Glyco luc inh)
COc1ccc(-c2nnc(SCc3ccccc3F)o2)cc1OC	esBAF inh 66 (no result: Wnt act)
Cc1ccc(-n2nc3cc(C)c(N)cc3n2)cc1	none (no result: esBAF inh, Wnt act)
COc1cccc(S(=O)(=O)N2C[C@@H](O)COC[C@@H]3O[C@@H](CC(=O)N4CCCCC4)CC[C@H]32)c1	none (no result: Wnt act, MITF TRPM1 HTS, PvdQ acylase, Vif imaging, Glyco luc inh)
CCN1CCc2c(sc(NC(=S)NC(=O)c3ccccc3)c2C#N)C1	none (no result: esBAF inh, Wnt act)
CC(C)Cc1ccc(-c2cc3nc(NCC4CC4)ccn3n2)cc1	esBAF inh 83.2 (no result: MITF TRPM1 HTS, PvdQ acylase, Vif imaging)
CN1C(=O)c2cc(NC(=O)C3CCOCC3)ccc2OC[C@H]2O[C@H](CC(=O)NCC3CCCCC3)CC[C@H]21	none (no result: Wnt act, MITF TRPM1 HTS, PvdQ acylase, Vif imaging, Glyco luc inh)
Cc1ccccc1[C@@]1(C)ON(c2ccccc2C(F)(F)F)C1=O	none
C/C(=N\NC(=O)COc1ccccc1[N+](=O)[O-])c1cccs1	esBAF inh 53, Wnt act 35
COCCCN1C(=O)C(CC(=O)NCc2cccc3ccccc23)CC(C(=O)N2CCOCC2)=C1C (stereo not drawn)	Vif imaging 66.8 (no result: MITF TRPM1 HTS, PvdQ acylase)
Nc1nonc1-c1nc2ccccc2n1CC(=O)NC1CCCC1	Vif imaging 50 (no result: Wnt act)
COc1ccc(O)c(-c2cc(-c3cccc(Br)c3)n[nH]2)c1	esBAF inh 62
CC(C)NC(=O)N(C)C[C@H]1Oc2cc(C#CCN(C)C)ccc2S(=O)(=O)N([C@H](C)CO)C[C@@H]1C	none (no result: Wnt act, MITF TRPM1 HTS, PvdQ acylase, Vif imaging, Glyco luc inh)
COc1ccc(/[N+]([O-])=C/c2ccco2)cc1	esBAF inh 55, Wnt act 46, MITF TRPM1 HTS 89
O=C(O)C[C@H]1C[C@@H]2c3cc(NS(=O)(=O)c4ccccc4)ccc3O[C@@H]2[C@H](CO)O1	none (no result: Wnt act, MITF TRPM1 HTS, PvdQ acylase, Vif imaging, Glyco luc inh)
C[C@H]1CN([C@@H](C)CO)C(=O)c2cc(NC(=O)C3CCCCC3)ccc2O[C@H]1CN(C)Cc1ccc(Cl)c(Cl)c1	none (no result: Wnt act, MITF TRPM1 HTS, PvdQ acylase, Vif imaging, Glyco luc inh)
CCNC(=O)C[C@@H]1CC[C@H]2[C@H](COc3ccc(NC(=O)Nc4ccccc4F)cc3C(=O)N2C)O1	none (no result: Wnt act, MITF TRPM1 HTS, PvdQ acylase, Vif imaging, Glyco luc inh)
Cc1ccc(-n2cc(-c3ccccc3)[nH]c2=O)cc1F	esBAF inh 50, MITF TRPM1 HTS 113
O=C(Nc1ccc2oc(-c3ccccc3)nc2c1)c1ccccc1F	esBAF inh 51.3 (no result: Wnt act)
COc1cc(NC(=O)c2c(F)c(F)c(F)c(F)c2F)c(OC)cc1Cl	none (no result: Wnt act)
